Entries with a potency or affinity are not part of this list. Values without a mark were called inactive. Calls of active or inactive are those of the source.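 Rule for the calls: active = cytotoxic compounds whose fitted half-maximal concentration is at most twice the highest valid tested dose; inconclusive = flat curve with 30 to 70% cell loss, or poor fit; inactive = the rest, including signal rising instead of falling.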
Assay: HepG2 cell cytotoxicity, dose response, cytotoxicity control, ATP luminescence, dry powder, set 2 (AID 743129)
Details: HepG2 viability, ATP luminescence (CellTiter-Glo), 72 h; series mostly up to 26 µM; activity change, negative = cytotoxicity: at the top concentration
For COC(=O)C1=C(C)N(Cc2ccc(Br)cc2)C(=S)NC1c1ccc(F)cc1 (stereo not drawn), the “activity change, negative = cytotoxicity” value was 0.837%. For S=c1[nH]c2ccccc2n1CCOc1ccccc1, the “activity change, negative = cytotoxicity” value was -11.9%. For Cc1cccc(OCCn2c(=S)[nH]c3cc(C(F)(F)F)ccc32)c1, the “activity change, negative = cytotoxicity” value was -10.2%. For CCOC(=O)c1c(-c2ccc(F)cc2)csc1NC(=O)CN1CCN(CC)CC1, the “activity change, negative = cytotoxicity” value was -0.94%. In the case of CCOC(=O)c1c(-c2ccc(OC)cc2)csc1NC(=O)CN(C)CC(=O)N(C)C, the “activity change, negative = cytotoxicity” value is reported as 6.85%. With Cc1ccc(OCCn2c(=S)[nH]c3ccccc32)c(C(C)C)c1 the outcome was “inactive”. In the case of Cc1ccc2c(c1)[nH]c(=S)n2CCOc1ccccc1, the “activity change, negative = cytotoxicity” value is reported as 29.2%. With Cc1ccccc1OCCn1c(=S)[nH]c2ccccc21 the “activity change, negative = cytotoxicity” value was -14.9%. With CCOC(=O)c1c(-c2ccc(F)cc2)csc1NC(=O)CN1CCN(C)CC1 the “activity change, negative = cytotoxicity” value was 21.1%. In the case of COC(=O)C1=C(C)N(Cc2ccc(Br)cc2)C(=S)NC1c1ccc(OC)cc1 (stereo not drawn), the “activity change, negative = cytotoxicity” value is reported as -26.8%. With Cc1ccc(OCCn2c(C)nc3ccccc32)cc1 the “activity change, negative = cytotoxicity” value was 15%. For Cc1ccc(C(C)C)c(OCCn2c(=S)[nH]c3ccccc32)c1, the “activity change, negative = cytotoxicity” value was 39.7%. In the case of Cc1ccc(OCCn2c(=S)[nH]c3ccccc32)cc1, the “activity change, negative = cytotoxicity” value is reported as -23.9%. In the case of COC(=O)C1=C(C)N(Cc2ccc(Cl)cc2)C(=S)NC1c1ccc(Br)cc1 (stereo not drawn), the “activity change, negative = cytotoxicity” value is reported as -1.77%. For COC(=O)C1=C(C)N(Cc2ccccc2)C(=S)NC1c1ccc(Br)cc1 (stereo not drawn), the “activity change, negative = cytotoxicity” value was -2.68%. In the case of Fc1cccc2c1[nH]c(=S)n2CCOc1ccccc1, the “activity change, negative = cytotoxicity” value is reported as 12.8%. With c1ccc(OCCn2cnc3ccccc32)cc1 the “activity change, negative = cytotoxicity” value was -27.1%. For S=c1[nH]c2cccc(Cl)c2n1CCOc1ccccc1, the “activity change, negative = cytotoxicity” value was -3.38%. With CCOc1ccc(OCCn2c(=S)[nH]c3ccccc32)cc1 the “activity change, negative = cytotoxicity” value was -26.2%. For S=c1[nH]c2ccccc2n1CCOc1ccc(Cl)cc1, the “activity change, negative = cytotoxicity” value was -7.15%. With Cc1ccc(OCCn2cnc3ccccc32)cc1 the “activity change, negative = cytotoxicity” value was -2.07%. With Fc1ccccc1OCCn1c(=S)[nH]c2ccccc21 the “activity change, negative = cytotoxicity” value was -13%. With O=c1[nH]c2ccccc2n1CCOc1ccccc1 the outcome was “inactive”.
